The text below walks through data of paper PMC7862700, “An all-to-all approach to the identification of sequence-specific readers for epigenetic DNA modifications on cytosine”.

Assay in all cases: DAPPL (digital affinity profiling via proximity ligation, sequencing); 10 mM Tris-HCl pH 7.5, 50 mM NaCl, 1 mM DTT, 4% glycerol, room temperature, 30 min; GST-TFs on glutathione beads, 16-mer random dsDNA library, 0.1% formaldehyde crosslink after washing; high values mean tight binding
One assay concerns the target T1, FEV (Homo sapiens, UniProt Q99581 1-238).
T1 sequence: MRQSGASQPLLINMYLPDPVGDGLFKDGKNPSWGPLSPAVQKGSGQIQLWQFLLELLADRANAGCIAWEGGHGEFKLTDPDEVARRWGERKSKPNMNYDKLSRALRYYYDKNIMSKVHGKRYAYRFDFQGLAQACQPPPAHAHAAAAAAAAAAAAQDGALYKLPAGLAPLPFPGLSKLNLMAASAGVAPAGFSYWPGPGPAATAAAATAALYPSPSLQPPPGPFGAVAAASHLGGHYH
To be noted: protein: recombinant; tags: N-terminal GST; dsDNA, one strand shown. In a few lines:
(§1)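 A tag-only sample was pooled with DNA-barcoded human transcription factors that had been expressed in yeast as GST fusions and captured on glutathione beads. The pools were incubated for 30 min at room temperature with 200 nmole of a random double-stranded 16-mer DNA library in Tris/NaCl/DTT/glycerol buffer, then washed, crosslinked with 0.1% formaldehyde, proximity-ligated (BsaI/T4 ligase, 1 h, 37 °C), PCR-amplified and sequenced on an Illumina NextSeq500. Binding signal is each hexamer's read frequency for a factor divided by its frequency for the tag-only sample.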

The target in a further assay is ETV5 (Homo sapiens, UniProt P41161 1-510). To be noted: protein: recombinant; tags: N-terminal GST; dsDNA, one strand shown. The essentials:
as §1

The next assay concerns the target HSF1 (Homo sapiens, UniProt Q00613 1-529). As to conditions: protein: recombinant; tags: N-terminal GST; chain copies: 3; dsDNA, one strand shown. The essentials: as §1
Another assay concerns the target T2, SPIC (Homo sapiens, UniProt Q8N5J4 1-248).
T2 sequence: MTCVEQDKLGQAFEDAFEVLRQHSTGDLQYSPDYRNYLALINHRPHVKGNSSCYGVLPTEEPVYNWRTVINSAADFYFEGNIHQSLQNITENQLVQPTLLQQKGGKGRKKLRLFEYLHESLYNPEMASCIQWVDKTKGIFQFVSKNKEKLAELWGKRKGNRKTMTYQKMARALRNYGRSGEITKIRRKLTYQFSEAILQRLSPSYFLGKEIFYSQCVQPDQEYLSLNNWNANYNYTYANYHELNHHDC
As to conditions: protein: recombinant; tags: N-terminal GST; dsDNA, one strand shown. The essentials:
as §1

The target in the next assay is ELF4 (Homo sapiens, UniProt Q99607 1-663). As to conditions: protein: recombinant; tags: N-terminal GST; dsDNA, one strand shown. The essentials: as §1
Chain of ELF4 (Q99607 whole entry): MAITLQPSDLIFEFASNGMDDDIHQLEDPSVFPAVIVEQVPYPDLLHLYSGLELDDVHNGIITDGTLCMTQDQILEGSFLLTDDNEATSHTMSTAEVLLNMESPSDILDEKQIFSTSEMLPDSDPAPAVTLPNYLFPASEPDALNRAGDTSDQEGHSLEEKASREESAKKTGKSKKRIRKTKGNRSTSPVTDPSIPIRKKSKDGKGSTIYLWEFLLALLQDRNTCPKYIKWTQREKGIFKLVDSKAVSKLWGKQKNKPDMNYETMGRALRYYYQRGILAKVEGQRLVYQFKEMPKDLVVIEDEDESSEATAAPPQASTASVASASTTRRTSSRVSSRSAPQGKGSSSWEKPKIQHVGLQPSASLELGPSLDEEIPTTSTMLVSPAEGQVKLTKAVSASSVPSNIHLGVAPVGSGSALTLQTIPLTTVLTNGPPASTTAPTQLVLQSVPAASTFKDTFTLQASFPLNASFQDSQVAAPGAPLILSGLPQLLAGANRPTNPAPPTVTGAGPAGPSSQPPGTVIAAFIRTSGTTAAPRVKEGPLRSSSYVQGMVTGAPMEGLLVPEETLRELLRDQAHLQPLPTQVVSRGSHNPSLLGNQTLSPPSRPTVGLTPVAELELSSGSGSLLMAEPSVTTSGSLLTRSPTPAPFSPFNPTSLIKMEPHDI
The target of the next assay is T3, ELK4 (Homo sapiens, UniProt P28324-2 1-405).
T3 sequence: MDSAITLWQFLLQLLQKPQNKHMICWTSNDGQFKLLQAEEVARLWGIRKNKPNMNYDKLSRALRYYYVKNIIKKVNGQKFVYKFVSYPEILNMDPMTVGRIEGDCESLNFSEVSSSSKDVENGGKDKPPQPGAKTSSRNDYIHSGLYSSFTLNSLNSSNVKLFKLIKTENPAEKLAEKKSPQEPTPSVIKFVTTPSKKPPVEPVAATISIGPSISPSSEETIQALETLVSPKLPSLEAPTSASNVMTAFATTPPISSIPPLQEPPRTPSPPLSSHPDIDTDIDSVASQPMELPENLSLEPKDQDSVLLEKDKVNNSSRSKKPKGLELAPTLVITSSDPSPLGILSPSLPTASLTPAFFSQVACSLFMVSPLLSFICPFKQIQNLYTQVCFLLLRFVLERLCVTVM
As to conditions: protein: recombinant; tags: N-terminal GST; dsDNA, one strand shown. In a few lines:
as §1

Another assay addresses T4, ETV2 (Homo sapiens, UniProt O00321 1-342).
T4 sequence: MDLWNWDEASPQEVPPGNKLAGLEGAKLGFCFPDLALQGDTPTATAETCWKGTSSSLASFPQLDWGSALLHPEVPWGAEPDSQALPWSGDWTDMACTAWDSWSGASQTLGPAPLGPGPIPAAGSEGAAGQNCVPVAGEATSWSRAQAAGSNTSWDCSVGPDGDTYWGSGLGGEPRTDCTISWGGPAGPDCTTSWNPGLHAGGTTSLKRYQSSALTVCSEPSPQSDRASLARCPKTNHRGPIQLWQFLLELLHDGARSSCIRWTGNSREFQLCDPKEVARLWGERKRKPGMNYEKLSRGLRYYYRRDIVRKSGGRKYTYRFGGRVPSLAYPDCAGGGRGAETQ
As to conditions: protein: recombinant; tags: N-terminal GST; dsDNA, one strand shown. The essentials: as §1

Another assay addresses T5, ELF3 (Homo sapiens, UniProt P78545 1-371).
T5 sequence: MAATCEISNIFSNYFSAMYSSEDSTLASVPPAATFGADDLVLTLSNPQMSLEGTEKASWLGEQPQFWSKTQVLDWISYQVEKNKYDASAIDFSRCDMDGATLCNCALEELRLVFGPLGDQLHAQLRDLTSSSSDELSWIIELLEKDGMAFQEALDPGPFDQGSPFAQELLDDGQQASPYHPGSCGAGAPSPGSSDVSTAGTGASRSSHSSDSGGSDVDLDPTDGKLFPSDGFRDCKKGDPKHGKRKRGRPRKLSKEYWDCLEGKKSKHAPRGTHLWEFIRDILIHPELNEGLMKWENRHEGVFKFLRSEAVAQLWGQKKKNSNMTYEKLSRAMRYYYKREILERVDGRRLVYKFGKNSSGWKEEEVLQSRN
To be noted: protein: recombinant; tags: N-terminal GST; dsDNA, one strand shown. In a few lines:
as §1

A further assay deals with CRX (Homo sapiens, UniProt O43186 1-299). As to conditions: protein: recombinant; tags: N-terminal GST; dsDNA, one strand shown. In a few lines:
as §1

In another assay the target is ETV1 (Homo sapiens, UniProt P50549 1-477). As to conditions: protein: recombinant; tags: N-terminal GST; dsDNA, one strand shown. In a few lines:
as §1

Chain of ETV5 (P41161 whole entry): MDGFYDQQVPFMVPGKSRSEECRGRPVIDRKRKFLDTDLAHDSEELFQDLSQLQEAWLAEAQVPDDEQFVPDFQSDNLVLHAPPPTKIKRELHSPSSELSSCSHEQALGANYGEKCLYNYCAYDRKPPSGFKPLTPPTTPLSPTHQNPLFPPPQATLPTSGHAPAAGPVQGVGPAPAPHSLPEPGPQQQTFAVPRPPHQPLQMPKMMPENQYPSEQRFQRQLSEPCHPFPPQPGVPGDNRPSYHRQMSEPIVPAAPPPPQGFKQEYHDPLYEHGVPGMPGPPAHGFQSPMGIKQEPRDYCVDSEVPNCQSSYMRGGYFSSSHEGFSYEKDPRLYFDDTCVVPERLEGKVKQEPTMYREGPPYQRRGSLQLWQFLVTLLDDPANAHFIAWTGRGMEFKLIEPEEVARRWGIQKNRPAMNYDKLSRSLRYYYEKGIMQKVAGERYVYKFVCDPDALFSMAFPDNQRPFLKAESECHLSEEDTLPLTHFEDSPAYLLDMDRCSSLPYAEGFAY
Chain of HSF1 (Q00613 whole entry): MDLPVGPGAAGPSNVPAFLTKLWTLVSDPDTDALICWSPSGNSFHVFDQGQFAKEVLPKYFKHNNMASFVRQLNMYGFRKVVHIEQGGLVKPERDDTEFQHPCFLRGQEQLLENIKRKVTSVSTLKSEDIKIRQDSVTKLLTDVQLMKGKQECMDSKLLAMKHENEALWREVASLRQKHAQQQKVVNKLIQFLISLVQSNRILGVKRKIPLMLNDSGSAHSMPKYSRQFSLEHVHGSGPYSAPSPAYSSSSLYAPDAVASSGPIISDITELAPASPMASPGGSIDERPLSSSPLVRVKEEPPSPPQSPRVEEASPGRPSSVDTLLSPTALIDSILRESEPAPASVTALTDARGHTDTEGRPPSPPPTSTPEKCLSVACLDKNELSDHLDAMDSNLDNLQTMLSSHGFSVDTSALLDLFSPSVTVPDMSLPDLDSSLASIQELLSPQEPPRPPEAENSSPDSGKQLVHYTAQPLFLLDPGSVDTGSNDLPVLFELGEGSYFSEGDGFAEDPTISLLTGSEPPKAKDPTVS
Chain of CRX (O43186 whole entry): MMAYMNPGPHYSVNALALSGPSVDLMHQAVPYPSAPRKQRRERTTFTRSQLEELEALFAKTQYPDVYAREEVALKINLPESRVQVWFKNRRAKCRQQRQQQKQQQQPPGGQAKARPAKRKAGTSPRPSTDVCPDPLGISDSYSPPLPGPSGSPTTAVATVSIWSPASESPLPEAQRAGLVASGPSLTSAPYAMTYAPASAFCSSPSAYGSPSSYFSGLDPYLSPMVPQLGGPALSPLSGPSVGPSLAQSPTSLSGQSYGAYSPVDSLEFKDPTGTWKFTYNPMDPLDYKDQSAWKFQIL
Chain of ETV1 (P50549 whole entry): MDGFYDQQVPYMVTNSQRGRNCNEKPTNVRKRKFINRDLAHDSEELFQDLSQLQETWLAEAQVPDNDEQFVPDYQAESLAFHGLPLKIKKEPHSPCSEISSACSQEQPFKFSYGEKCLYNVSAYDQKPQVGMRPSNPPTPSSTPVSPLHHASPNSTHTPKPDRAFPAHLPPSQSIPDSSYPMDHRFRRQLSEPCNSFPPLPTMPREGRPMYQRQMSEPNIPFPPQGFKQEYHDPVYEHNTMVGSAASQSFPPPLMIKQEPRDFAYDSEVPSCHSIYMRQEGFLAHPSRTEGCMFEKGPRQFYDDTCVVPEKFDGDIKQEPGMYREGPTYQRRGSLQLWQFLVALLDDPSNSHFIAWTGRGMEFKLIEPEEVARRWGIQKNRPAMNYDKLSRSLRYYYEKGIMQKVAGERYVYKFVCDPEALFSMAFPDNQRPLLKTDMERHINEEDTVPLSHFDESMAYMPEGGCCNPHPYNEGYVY

For the sequence TATAAA, the binding signal in the assay with FEV is 1.16 fold enrichment (6-mer frequency, TF over GST control); with ETV5 it was 1.18 fold enrichment (6-mer frequency, TF over GST control); in the assay with HSF1, 1.47 fold enrichment (6-mer frequency, TF over GST control); in the assay with SPIC it was 1.26 fold enrichment (6-mer frequency, TF over GST control); in the assay with ELF4, 1.23 fold enrichment (6-mer frequency, TF over GST control); with ELK4 it was 1.32 fold enrichment (6-mer frequency, TF over GST control). The binding signal was 1.2 fold enrichment (6-mer frequency, TF over GST control) in the assay with ETV2; 1.33 fold enrichment (6-mer frequency, TF over GST control) in the assay with ELF3; 1.85 fold enrichment (6-mer frequency, TF over GST control) in the assay with CRX; 1.16 fold enrichment (6-mer frequency, TF over GST control) with ETV1.
As for TCCGAC, the binding signal with FEV was 1.68 fold enrichment (6-mer frequency, TF over GST control); with ETV5, 1.44 fold enrichment (6-mer frequency, TF over GST control); with HSF1 it was 1.23 fold enrichment (6-mer frequency, TF over GST control); in the assay with SPIC it was 1.59 fold enrichment (6-mer frequency, TF over GST control); with ELF4, 1.44 fold enrichment (6-mer frequency, TF over GST control); with ELK4, 1.43 fold enrichment (6-mer frequency, TF over GST control). The binding signal is 1.35 fold enrichment (6-mer frequency, TF over GST control) in the assay with ETV2; 1.47 fold enrichment (6-mer frequency, TF over GST control) with ELF3; 1.25 fold enrichment (6-mer frequency, TF over GST control) with CRX; 1.55 fold enrichment (6-mer frequency, TF over GST control) with ETV1.
On to CAATTT, for which the binding signal is 1.5 fold enrichment (6-mer frequency, TF over GST control) in the assay with FEV; 1.29 fold enrichment (6-mer frequency, TF over GST control) with ETV5; 1.15 fold enrichment (6-mer frequency, TF over GST control) with HSF1; 1.26 fold enrichment (6-mer frequency, TF over GST control) with SPIC; 1.35 fold enrichment (6-mer frequency, TF over GST control) with ELF4; 1.31 fold enrichment (6-mer frequency, TF over GST control) with ELK4. Further, the binding signal with ETV2 was 1.44 fold enrichment (6-mer frequency, TF over GST control); in the assay with ELF3 it was 1.53 fold enrichment (6-mer frequency, TF over GST control); with CRX, 1.07 fold enrichment (6-mer frequency, TF over GST control); with ETV1, 1.35 fold enrichment (6-mer frequency, TF over GST control).
As to ACTTTG, the binding signal with FEV was 1.13 fold enrichment (6-mer frequency, TF over GST control); in the assay with ETV5, 1.3 fold enrichment (6-mer frequency, TF over GST control); with HSF1, 1.14 fold enrichment (6-mer frequency, TF over GST control); with SPIC, 1.33 fold enrichment (6-mer frequency, TF over GST control); with ELF4, 1.29 fold enrichment (6-mer frequency, TF over GST control); with ELK4, 1.22 fold enrichment (6-mer frequency, TF over GST control). For the same sequence, the binding signal is 1.39 fold enrichment (6-mer frequency, TF over GST control) in the assay with ETV2; 1.28 fold enrichment (6-mer frequency, TF over GST control) with ELF3; 1.18 fold enrichment (6-mer frequency, TF over GST control) in the assay with CRX; 1.21 fold enrichment (6-mer frequency, TF over GST control) in the assay with ETV1.
Take CCAATC: the binding signal with FEV was 1.11 fold enrichment (6-mer frequency, TF over GST control); with ETV5, 1.16 fold enrichment (6-mer frequency, TF over GST control); with HSF1 it was 1.13 fold enrichment (6-mer frequency, TF over GST control); in the assay with SPIC, 1.24 fold enrichment (6-mer frequency, TF over GST control); with ELF4, 1.19 fold enrichment (6-mer frequency, TF over GST control); in the assay with ELK4 it was 1.18 fold enrichment (6-mer frequency, TF over GST control). In addition, the binding signal with ETV2 is 1.16 fold enrichment (6-mer frequency, TF over GST control); in the assay with ELF3, 1.11 fold enrichment (6-mer frequency, TF over GST control); with CRX, 1.33 fold enrichment (6-mer frequency, TF over GST control); with ETV1 it was 1.13 fold enrichment (6-mer frequency, TF over GST control).
For the sequence CTCTGT, the binding signal in the assay with FEV is 1.39 fold enrichment (6-mer frequency, TF over GST control); with ETV5, 1.42 fold enrichment (6-mer frequency, TF over GST control); with HSF1, 1.15 fold enrichment (6-mer frequency, TF over GST control); in the assay with SPIC, 1.5 fold enrichment (6-mer frequency, TF over GST control); with ELF4, 1.33 fold enrichment (6-mer frequency, TF over GST control); in the assay with ELK4 it was 1.5 fold enrichment (6-mer frequency, TF over GST control). Further, the binding signal with ETV2 was 1.39 fold enrichment (6-mer frequency, TF over GST control); with ELF3, 1.4 fold enrichment (6-mer frequency, TF over GST control); with CRX, 1.18 fold enrichment (6-mer frequency, TF over GST control); with ETV1 it was 1.43 fold enrichment (6-mer frequency, TF over GST control).
With CAAATA, the binding signal was 1.14 fold enrichment (6-mer frequency, TF over GST control) in the assay with FEV; 1.14 fold enrichment (6-mer frequency, TF over GST control) in the assay with ETV5; 1.14 fold enrichment (6-mer frequency, TF over GST control) with HSF1; 1.09 fold enrichment (6-mer frequency, TF over GST control) in the assay with SPIC; 1.16 fold enrichment (6-mer frequency, TF over GST control) with ELF4; 1.02 fold enrichment (6-mer frequency, TF over GST control) in the assay with ELK4. The binding signal in the assay with ETV2 is 1.06 fold enrichment (6-mer frequency, TF over GST control); with ELF3, 1.4 fold enrichment (6-mer frequency, TF over GST control); with CRX it was 1.24 fold enrichment (6-mer frequency, TF over GST control); in the assay with ETV1 it was 1.12 fold enrichment (6-mer frequency, TF over GST control).
Take CCTAAT: the binding signal with FEV was 1.32 fold enrichment (6-mer frequency, TF over GST control); in the assay with ETV5, 1.31 fold enrichment (6-mer frequency, TF over GST control); with HSF1, 1.75 fold enrichment (6-mer frequency, TF over GST control); in the assay with SPIC, 1.33 fold enrichment (6-mer frequency, TF over GST control); in the assay with ELF4, 1.26 fold enrichment (6-mer frequency, TF over GST control); with ELK4, 1.24 fold enrichment (6-mer frequency, TF over GST control). The binding signal is 1.44 fold enrichment (6-mer frequency, TF over GST control) with ETV2; 1.52 fold enrichment (6-mer frequency, TF over GST control) with ELF3; 2.61 fold enrichment (6-mer frequency, TF over GST control) with CRX; 1.38 fold enrichment (6-mer frequency, TF over GST control) with ETV1.
